Screening results deposited in PubChem by National Center for Advancing Translational Sciences (NCATS).
D3 ag – activates the human D3 dopamine receptor; D3R DiscoveRx beta-arrestin cells, luminescence, 90 min; max activation, %; actives 0.58% (n = 410,000); P35462; AID 652048; in the data active = max activation above about 30%
Target sequence (P35462 whole entry, looked up): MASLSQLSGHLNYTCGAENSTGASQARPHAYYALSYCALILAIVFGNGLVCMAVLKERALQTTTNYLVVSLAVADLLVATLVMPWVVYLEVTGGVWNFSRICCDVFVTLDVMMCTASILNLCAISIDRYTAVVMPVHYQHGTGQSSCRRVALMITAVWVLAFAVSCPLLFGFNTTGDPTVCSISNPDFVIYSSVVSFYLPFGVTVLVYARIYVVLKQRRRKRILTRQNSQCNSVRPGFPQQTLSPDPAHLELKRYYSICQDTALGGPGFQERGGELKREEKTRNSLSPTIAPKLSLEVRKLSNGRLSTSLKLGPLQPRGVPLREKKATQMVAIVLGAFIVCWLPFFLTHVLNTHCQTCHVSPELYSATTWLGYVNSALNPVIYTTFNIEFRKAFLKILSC
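Agonist mode: compounds and dopamine controls were applied to plated cells for 90 min at 37 degrees C after an overnight attachment at 1500 cells/well. Luminescent read-out followed 30 - 60 minutes at room temperature with DiscoveRx detection reagent.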
ClpP mod – qHTS Assay for Activators of ClpP; purified B. subtilis ClpP, FRET peptide cleavage, 20 min; actives 1.9% (n = 340,000); Potency, µM (top dose mostly 57.5 µM); active = well fitted falling curve with a large enough effect; inconclusive = small, poorly fitted or top-dose-only effect; inactive = no such curve, though single readings can be large or run the other way; also: the source files actives as falling curves though it sought activators and does not explain the sign; nearly all actives have a fitted effect of over 65% in size
Target sequence (P80244 whole entry, looked up): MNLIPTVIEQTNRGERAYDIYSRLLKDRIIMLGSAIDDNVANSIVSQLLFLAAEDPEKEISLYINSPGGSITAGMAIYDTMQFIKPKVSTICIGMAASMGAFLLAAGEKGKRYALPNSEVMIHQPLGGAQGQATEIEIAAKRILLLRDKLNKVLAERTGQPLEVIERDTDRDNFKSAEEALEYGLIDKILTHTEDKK
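FRET quenching reversal measured ClpP activation: 10 microg/mL B. subtilis ClpP at pH 8 with the FRET-FV decapeptide, read at 430 nm after 320 nm excitation. The 20-min minus 0-min signal was scaled between DMSO/no-enzyme wells and ADEP (5.8 microM final).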
DT40 TDP1 no CPT – qHTS for Inhibitors of human tyrosyl-DNA phosphodiesterase 1 (TDP1): qHTS in cells in absence of CPT. DT40 Tdp1-/- hTDP1 cells, no CPT, ATP luminescence, 48 h. Potency, µM (titrated, usually from 46.2 µM), most hits filed as inhibitors. AID 686978, 2013. actives 15% (n = 420,000); also: nearly all actives have a fitted effect of over 55% in size
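Seeded 400 DT40-hTDP1 cells/well (vehicle DMSO, no 20 nM CPT); pinned compounds; ≥48 hr at 37 °C; CellTiter-Glo luminescence as viability measure.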
IL-1B inflam inh – blocks inflammasome-driven IL-1 beta release. actives 4.7% (n = 360,000). THP-1 LPS/ATP IL-1B secretion, AlphaLISA, 16 h; hits give low values. activity change, % at 57.5 µM; in the data active = activity change below about -50%; inconclusive = mostly about -30% to -49%
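Secreted IL-1B measured by AlphaLISA bead assay after 16 h compound exposure of THP-1 cells; compounds (final up to 57.5 uM) added 1 h before LPS (250 ng/mL) and ATP (1.25 mM) stimulation; lower signal means less secretion.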
D3 antag – antagonists of human D3 dopamine receptor; D3R cells, DiscoveRx beta-arrestin luminescence, antagonist mode; hits give low values; actives 2.5% (n = 360,000); max response, negative = inhibition, %; in the data active = max response below about -50%; inconclusive = no clear call, values can overlap the other calls
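Cells plated overnight at 1500 cells/well, then exposed to library compounds with dopamine controls for 90 minutes at 37 degrees C. DiscoveRx reagent added for 30–60 minutes at room temperature; luminescence read, quantitative HTS format.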
TDP1 cell CPT – growth inhibition of DT40 Tdp1-/-;hTDP1 cells with camptothecin (screen for TDP1 inhibitors); chicken DT40 Tdp1-/-;hTDP1 cells + 20 nM CPT, ATP luminescence, 48 h; Potency, µM (doses to about 46.2 µM), hits mostly inhibitors; actives 12% (n = 420,000); AID 686979; also: nearly all actives have a fitted effect of over 55% in size
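Chicken DT40 Tdp1-/- cells stably complemented with human TDP1 were seeded at 400 cells/well in medium containing 20 nM camptothecin, exposed to pin-transferred compounds, and grown at 37 °C for at least 48 hr. Viability was read as ATP luminescence.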
Large screens that a line does not name were inactive. A selection: hits, their analogues and other compounds. The true share with any hit is near 21%. Unless noted, calls follow the shape of the dose curve; as a rule, active = well fitted inhibition curve with a large enough effect; inconclusive = small, poorly fitted or top-dose-only effect; inactive = flat fitted curve, though single readings scatter.

Cc1ccsc1CN(C)CC(=O)Nc1ccc([N+](=O)[O-])cc1Cl	DT40 TDP1 no CPT inconclusive, IL-1B inflam inh -79 (no result: ClpP mod)
O=[N+]([O-])c1nn(-c2ccc3c(c2)OCCO3)n(O)c1=NC1CCN(Cc2ccccc2)CC1	DT40 TDP1 no CPT inconclusive, TDP1 cell CPT 10µM
Cc1cc(=O)n2[nH]c(-c3ccc(F)cc3)cc2n1	ClpP mod 15.8µM, DT40 TDP1 no CPT 13µM, TDP1 cell CPT inconclusive
COc1ccc(NS(=O)(=O)c2ccc(OC)c(N(C)S(=O)(=O)c3ccc(Cl)cc3)c2)cc1	DT40 TDP1 no CPT 6.5µM, IL-1B inflam inh -83, TDP1 cell CPT 10µM
CCOc1ccc2nc(N(CCCN(C)C)C(=O)c3ccc4c(c3)CCCC4)sc2c1	DT40 TDP1 no CPT inconclusive, IL-1B inflam inh -58, D3 antag -84, TDP1 cell CPT inconclusive
Cc1ccc2c(c1)C1CC(C)(O2)N(c2cccc(C(=O)NCc3ccccn3)c2)C(=O)N1 (stereo unspecified)	DT40 TDP1 no CPT inconclusive, TDP1 cell CPT inconclusive
COC(=O)c1ccc(-c2nc(CN3CCCN(C(=O)c4ccco4)CC3)c(C)o2)cc1	DT40 TDP1 no CPT inconclusive, TDP1 cell CPT inconclusive
Cc1[nH]c2ccc(C(=O)N3CCN(c4ccc(F)cc4)CC3)cc2c1C	TDP1 cell CPT inconclusive
Fc1ccc(Nc2nc(Nc3ccc(F)cc3)nc(N3CCOCC3)n2)cc1	DT40 TDP1 no CPT inconclusive, TDP1 cell CPT inconclusive (no result: IL-1B inflam inh, D3 antag)
O=C(Cc1ccc(S(=O)(=O)N2CCOCC2)s1)Nc1ccccc1Br	none
COc1ccc(CNC(=O)c2coc(=O)c3ccccc23)cc1	none (no result: ClpP mod)
C[C@@H]1CN([C@H](C)CO)C(=O)CCCn2nncc2CO[C@H]1CN(C)Cc1ccc(Oc2ccccc2)cc1	DT40 TDP1 no CPT inconclusive, TDP1 cell CPT inconclusive
CC(=O)c1cccc(NC2c3ccccc3C(=O)N2Cc2ccc3c(c2)OCO3)c1 (stereo unspecified)	DT40 TDP1 no CPT 21µM, TDP1 cell CPT inconclusive
COCCCNC(=O)c1ccc2sc(C3=C[C@@H](O)[C@@H](O)[C@@H](CO)O3)nc2c1	none
CCCCCCCCCCCCCCCCOCC(CO)OC (stereo unspecified)	none (no result: D3 ag, ClpP mod, IL-1B inflam inh, D3 antag)
CS(=O)(=O)N1CCCC(C(=O)Nc2ccc(F)cc2)C1 (stereo unspecified)	none
COc1ccc(N(C(=O)c2snc(C(N)=O)c2N)C(C(=O)NCc2ccccc2)c2ccc(O)cc2)cc1 (stereo unspecified)	DT40 TDP1 no CPT 23.1µM, TDP1 cell CPT inconclusive (no result: ClpP mod)
Nc1c(C(=O)N/N=C/c2cccnc2)oc2nc(-c3ccco3)cc(-c3ccco3)c12	DT40 TDP1 no CPT 0.46µM, TDP1 cell CPT 2.9µM (no result: ClpP mod)
O=C(NCC(O)c1nc2ccccc2[nH]1)c1cc([N+](=O)[O-])ccc1F (stereo unspecified)	DT40 TDP1 no CPT inconclusive, IL-1B inflam inh -86.6, TDP1 cell CPT inconclusive
CCN(CC)c1ccc(NC(=S)NC(=O)c2ccco2)cc1	DT40 TDP1 no CPT 18µM, TDP1 cell CPT 18µM
COc1ccc(OC)c2c(=S)c3ccccc3[nH]c12	DT40 TDP1 no CPT inconclusive, TDP1 cell CPT 23.7µM (no result: D3 ag, ClpP mod, IL-1B inflam inh, D3 antag)
O=C(NC1CCCC1)C1CCCN(S(=O)(=O)c2ccc(F)cc2)C1 (stereo unspecified)	DT40 TDP1 no CPT inconclusive (no result: ClpP mod)
Cc1cc(NC(=O)CCOc2ccc(F)cc2)no1	none (no result: ClpP mod)
O=[N+]([O-])c1cc(-c2nnc(Nc3ccc(O)cc3)c3ccccc23)ccc1N1CCOCC1	DT40 TDP1 no CPT 14.6µM, TDP1 cell CPT 16.4µM (no result: ClpP mod, IL-1B inflam inh)
COc1ccccc1/C=N/NC(=O)NC12CC3CC(CC(C3)C1)C2	DT40 TDP1 no CPT inconclusive (no result: ClpP mod)
O=S(=O)(Nc1ccc(-c2ccc(N3CCCCC3)nn2)cc1)c1ccc(OC(F)(F)F)cc1	DT40 TDP1 no CPT 16.4µM, TDP1 cell CPT inconclusive (no result: IL-1B inflam inh, D3 antag)
CCCNc1ccc(-c2nc(-c3ccncc3)no2)cc1[N+](=O)[O-]	none (no result: IL-1B inflam inh, D3 antag)
C=CC(COCc1ccccc1)N(C(=O)OC(C)(C)C)S(=O)(=O)c1ccccc1Br (stereo unspecified)	DT40 TDP1 no CPT 16µM, TDP1 cell CPT inconclusive
O=C(Oc1coc(CSc2nnc(NC(=O)C3CC3)s2)cc1=O)c1ccccc1	none
CN1CCc2c(c3cnc4cc(Cl)ccc4c3n2C)C1	DT40 TDP1 no CPT inconclusive, TDP1 cell CPT inconclusive (no result: D3 ag, IL-1B inflam inh, D3 antag)
CC(C)(C)c1csc(NC(=O)Cc2ccc(S(=O)(=O)N3CCOCC3)s2)n1	DT40 TDP1 no CPT 15µM, IL-1B inflam inh inconclusive, TDP1 cell CPT inconclusive
COc1ccc(S(=O)(=O)CCC(=O)N2CCN(c3cccc(Cl)c3)CC2)cc1	DT40 TDP1 no CPT 10µM, TDP1 cell CPT 18µM
